Screening results from PubChem BioAssay.
HIV Env fusion: inhibitors of HIV Env-mediated cell fusion; HeLa-JRFL Env/CEM21 cell fusion, luciferase; inhibition, % at 12.3 µM; 360,000 compounds, 1.1% hits;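 active means mean replicate inhibition score of at least 50 and every replicate individually at or above 50; inconclusive means only one of the two criteria met; inactive means mean below 50 and not all replicates reaching 50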
F508del corr: CFTR F508del correction in bronchial cells | CFBE cells, YFP halide quenching; stimulated with forskolin plus potentiator P3; % fluorescence drop versus neutral controls | activity (quench increase), % at 7.58 µM | 350,000 compounds, 0.36% hits;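 active means mean added fluorescence quench of at least 8% versus neutral control, with both replicates also reaching 8%; inconclusive means only one of the mean or replicate conditions met; inactive means mean below 8% and not both replicates reaching 8%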;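 further: cells transiently co-express mutant CFTR-F508del with the halide-sensitive YFP; corrector assay measuring rescue of mutant channel to the surface after 24 h compound exposure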
Wnt bcat act: activates Wnt/beta-catenin signaling in a reporter cell assay | 300,000 compounds, 1.2% hits | activator, plate reader | activation, % at 9.35 µM; in the data active means activation above about 30%, passing the limit was not always enough; inconclusive means no clear call, values can overlap the other calls
INS-1E GSIS act: GLuc luminescence reporter in INS-1E cells, primary screen for activators of glucose-dependent secretion of insulin; AID 743287; 370,000 compounds, 0.61% hits; activation, % at 16.6 µM; INS-1E GLuc reporter insulin secretion, 2-3 h;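 active means lowest replicate activation of at least 40%, so every replicate reaches that level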
MITF act: increases MITF-driven TRPM1 promoter luciferase signal. SK-MEL-5 TRPM1-promoter luciferase, 24 h; % of positive control, neutral wells = 0. activation, % at 12.5 µM. 300,000 compounds, 0.75% hits. AID 588334;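 active means mean activation of at least 80% with every replicate also reaching 80%; inconclusive means mean reaches 80% but some replicate falls short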
A number is an active result; – = inactive; ? = inconclusive; · = not tested or not shown; ! = not active in a repeat. Only some compounds are listed: those with a hit (about 2.7% of all), similar ones and a draw of the others.

SMILES	HIV Env fusion	F508del corr	Wnt bcat act	INS-1E GSIS act	MITF act
COc1ccc(C(=O)c2sc(Nc3ccccc3)nc2N)cc1	–	–	–	–	·
COc1ccc(C(=O)NCC(c2ccco2)N2CCc3ccccc32)cc1 (stereo not given)	–	12.5	–	–	–
Oc1ccc2ccccc2c1/C=C/c1ccc2c(Br)cc(Br)c(O)c2n1	–	13.3	–	·	·
Cc1ccc(C)c(OCC(O)CN2CCC(Cc3ccccc3)CC2)c1 (stereo not given)	55	–	–	·	–
O=C(N/N=C/c1cccs1)c1cccc(NC(=O)c2ccccc2Cl)c1	–	9.5	–	–	–
C[C@@H]1CN([C@@H](C)CO)C(=O)Cc2cc(NC(=O)CCCN(C)C)ccc2O[C@H]1CN(C)S(=O)(=O)c1ccccc1	·	–	·	–	·
COc1cccc(/C=C2\CCc3ccccc3C2=O)c1	–	–	35	–	–
Cc1cc(/C=C(/C#N)c2cccc(F)c2)c(C)n1-c1cccnc1	·	–	–	–	88
C[C@H]1CCCCO[C@@H](CN(C)S(=O)(=O)c2ccccc2)[C@@H](C)CN([C@@H](C)CO)C(=O)c2cc(NC(=O)NC3CCCCC3)ccc2O1	–	–	·	–	·
O=C(Nc1ccc(F)cc1F)c1ccc2ncsc2c1	–	–	–	–	–
Cc1ccc(Nc2nc(N)nc(CN3CCN(Cc4ccc5c(c4)OCO5)CC3)n2)cc1Cl	69.0	·	·	·	–
Cc1cc(NC(=O)c2sc(Nc3ccc(F)cc3)nc2N)no1	–	–	–	–	–
COc1ccc(N2CCN(C(CNC(=O)c3ccco3)c3ccco3)CC2)cc1 (stereo not given)	·	–	–	–	–
COc1cc2oc(=O)cc(-c3ccc(-c4ccc(CO)cc4)cc3)c2c(OC)c1OC	118	–	–	–	–
Cc1ccc(C(=O)/C=C/c2ccc(-c3ccccc3[N+](=O)[O-])o2)cc1	–	·	–	·	–
Cn1nc(CC(=O)NCc2ccc(C(F)(F)F)cc2)c2ccccc2c1=O	71	·	–	·	·
COC(=O)[C@H]1[C@H](CO)[C@H]2Cn3c(ccc(C4=CCCCC4)c3=O)[C@H]2N1C(=O)C1CCCC1	·	·	·	–	·
O=C(/C=C/c1ccco1)Nc1cccnc1	–	–	53	–	–
CC(=O)Nc1ccc2nc(NC(=O)COc3ccccc3Cl)sc2c1	–	–	–	–	89.2
Cc1ccc(SCc2cn3c(C)csc3n2)cc1	·	–	–	–	84
O=C(C[C@H]1CC[C@H](NC(=O)c2ccccc2)[C@@H](CO)O1)NCc1ccc(Oc2ccccc2)cc1	–	–	·	–	·
COc1ccc(NC(=O)c2cccnc2SC)cc1OC	–	–	35	–	–
COc1ccccc1NC(=O)Nc1nc(C(N)Cc2ccc(Cl)cc2)cs1 (stereo not given)	64	–	–	–	·
C[C@@H]1CN([C@H](C)CO)C(=O)c2cc(NS(=O)(=O)c3cn(C)cn3)ccc2O[C@@H](C)CCCCO[C@H]1CN(C)S(=O)(=O)c1cn(C)cn1	–	–	·	–	·
Cc1ccccc1S(=O)(=O)N1C[C@@H]2N[C@H](C1)C2c1ccc(-c2cccc(C#N)c2)cc1 (stereo not given in full)	·	8.4!	·	–	·
SMILES	HIV Env fusion	F508del corr	Wnt bcat act	INS-1E GSIS act	MITF act
Cc1ccc(-c2cn3c(=O)cc(C)[nH]c3n2)cc1	–	·	45	·	–
COc1cc(/C=C(\C#N)C(=O)Nc2cccc(C(=O)O)c2)ccc1OCc1ccc(C)cc1	–	–	–	–	91
O=[N+]([O-])c1cc(/C=N/NC(=S)Nc2ccccc2Cl)ccc1Cl	–	–	–	–	–
CC(C)=CCNc1ncnc2c1c(C#N)cn2C1OC(CO)C(O)C1O (stereo not given)	58.0	–	–	–	–
CCOc1c2ccoc2nc2c(OC)c(OC)ccc12	·	–	–	–	·
CC(C)(C)C(=O)Nc1ccc(NC(=O)c2ccco2)nc1	63	–	–	–	–
Cc1ccccc1S(=O)(=O)N1C[C@@H](O)COC[C@H]2O[C@@H](CC(=O)NCc3ccccc3Cl)CC[C@@H]21	–	–	·	–	·
Cc1ccc(Nc2nc(C(=O)N3CCC(C(=O)NC(C)C)CC3)cs2)cc1	–	–	58	·	–
COc1cc(C)ccc1OCC(=O)Nc1ccc2c(c1)OCO2	–	–	48.1	–	–
O=[N+]([O-])c1ccc(O)c(-c2cc(C(F)(F)F)nc(-c3ccccc3)n2)c1	60	–	–	–	–
O=C(CSc1nnc(SCc2ccccc2)s1)N/N=C/c1ccc(Cl)cc1Cl	–	·	–	–	–
CCN(C(=O)COC(=O)CNC(=O)C12CC3CC(CC(C3)C1)C2)C1CCS(=O)(=O)C1 (stereo not given)	–	–	–	–	–
O=C(NCCN1CCCC1)[C@H]1N[C@H]2c3ccc(C4=CCCCC4)c(=O)n3C[C@H]2[C@@H]1CO	·	–	·	–	·
COc1ccc(S(=O)(=O)/N=C2/NC(=O)/C(=C\c3cc(OC)c(OC)cc3[N+](=O)[O-])S2)cc1	40.3	·	–	–	–
O=C(C[C@H]1CC[C@@H]2[C@H](COC[C@@H](O)CN2S(=O)(=O)c2cccc(F)c2)O1)NCCCN1CCOCC1	·	–	·	–	·
Cc1ccc(-c2ccc3c(c2)O[C@H](CN(C)Cc2ccccc2)[C@H](C)CN([C@H](C)CO)S3(=O)=O)cc1	–	–	·	–	·
COCC(=O)N1CC2(C1)CN(C(=O)CN1CCOCC1)[C@@H](CO)c1c2c2ccc(OC)cc2n1C	·	–	·	–	·
CC1Cc2nc(SCC(=O)N3CCOCC3)n(-c3ccccc3)c(=O)c2S1 (stereo not given)	–	8.3	–	–	–
Cc1ccc2c(c1)[nH]c1c(N3CCN(Cc4ccccc4)CC3)ncnc12	63	·	–	·	–
CCOC(=O)C1=C(COC(=O)/C=C/c2ccc(O)c(OC)c2)NC(=O)NC1C (stereo not given)	·	–	–	59	–
CCOC(=O)C1CCCN(C(=O)/C=C/c2ccccc2)CC1 (stereo not given)	–	–	·	–	·
O=C(c1cccc(F)c1)N1CC[C@H]2[C@H](CO)Nc3ccc(C#Cc4cccc(F)c4)cc3[C@H]21	·	–	·	–	·
O=C(NCC1CC1)[C@H]1N[C@H]2c3ccc(-c4ccccc4F)c(=O)n3C[C@H]2[C@@H]1CO	·	–	·	–	·
Fc1ccc2nc(Nc3nc4c(F)cccc4s3)sc2c1	–	·	·	–	–
CC(C)C1C(C#N)=C(N)Oc2n[nH]c(-c3ccccc3)c21 (stereo not given)	·	·	–	–	·
CC(C)C[C@H]1COCc2cn(nn2)CC[C@H](Cc2ccccc2)C(=O)N1	–	·	·	–	·
O=C(CCN1CCCCC1)NCC[C@@H]1CC[C@@H](NC(=O)Cc2cccnc2)[C@@H](CO)O1	–	–	·	–	·
CCOC(=O)c1c(NC(=O)C2c3ccccc3Oc3ccccc32)sc(C(C)=O)c1C	·	11	–	–	–
C[C@H](CO)N1C[C@H](C)[C@H](CN(C)C)Oc2ccc(NC(=O)Nc3ccc4c(c3)OCO4)cc2C1=O	·	–	·	–	·
COc1ccc(C2=NOC(C(=O)NCc3ccccn3)C2)cc1OC (stereo not given)	–	·	·	94	·
